Laboratory results as given in PubChem BioAssay AID651623 (National Center for Advancing Translational Sciences (NCATS), 2012).
Values without a mark were called inactive.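 Rule for the calls: active = inhibition of at least 60% at 114 µM; inconclusive = inhibition from 30% up to below 60% at 114 µM; inactive = inhibition below 30% at 114 µM.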

What follows are compounds tested against Ubiquitin carboxyl-terminal hydrolase 8 (Homo sapiens) (UniProt P40818) (assay: Inhibitors of USP1/UAF1: SAR in USP8 diubiquitin SDS-PAGE gel assay). Conditions: USP8 K63 diubiquitin cleavage; series mostly up to 114 µM; inhibition: at the top concentration.
Sequence of Ubiquitin carboxyl-terminal hydrolase 8 (Homo sapiens) (P40818 whole entry, looked up): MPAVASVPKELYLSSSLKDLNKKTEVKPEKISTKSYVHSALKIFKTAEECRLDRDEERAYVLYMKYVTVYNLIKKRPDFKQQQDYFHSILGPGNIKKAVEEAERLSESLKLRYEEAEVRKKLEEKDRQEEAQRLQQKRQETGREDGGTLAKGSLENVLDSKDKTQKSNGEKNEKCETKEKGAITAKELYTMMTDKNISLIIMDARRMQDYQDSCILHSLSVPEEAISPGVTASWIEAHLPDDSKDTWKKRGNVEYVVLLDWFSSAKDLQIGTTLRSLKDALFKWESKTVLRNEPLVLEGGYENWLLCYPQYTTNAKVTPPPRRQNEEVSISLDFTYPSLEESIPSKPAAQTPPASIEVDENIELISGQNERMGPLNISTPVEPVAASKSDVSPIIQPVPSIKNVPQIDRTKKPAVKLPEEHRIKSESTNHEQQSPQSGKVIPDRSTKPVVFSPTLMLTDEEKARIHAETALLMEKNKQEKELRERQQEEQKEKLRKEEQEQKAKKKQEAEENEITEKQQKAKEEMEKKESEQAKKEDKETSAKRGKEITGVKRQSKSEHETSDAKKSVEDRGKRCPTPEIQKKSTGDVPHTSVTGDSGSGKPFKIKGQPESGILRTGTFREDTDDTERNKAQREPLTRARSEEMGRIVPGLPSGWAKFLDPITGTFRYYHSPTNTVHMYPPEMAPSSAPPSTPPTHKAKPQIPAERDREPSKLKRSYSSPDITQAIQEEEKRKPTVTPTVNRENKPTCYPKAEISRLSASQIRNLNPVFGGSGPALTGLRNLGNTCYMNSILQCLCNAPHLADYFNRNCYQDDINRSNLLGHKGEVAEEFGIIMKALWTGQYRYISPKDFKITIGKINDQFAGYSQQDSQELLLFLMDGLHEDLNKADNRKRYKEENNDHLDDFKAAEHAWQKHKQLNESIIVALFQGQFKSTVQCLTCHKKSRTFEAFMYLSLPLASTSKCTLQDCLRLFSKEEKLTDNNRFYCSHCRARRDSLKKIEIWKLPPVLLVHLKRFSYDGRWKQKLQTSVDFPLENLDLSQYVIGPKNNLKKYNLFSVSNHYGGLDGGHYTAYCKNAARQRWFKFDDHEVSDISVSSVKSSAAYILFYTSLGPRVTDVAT
From the text: Deubiquitinating enzymes (DUBs) are a class of enzymes that can cleave isopeptide bond formed between the C-terminal carboxylate of ubiquitin and a lysine side-chain amino group on the target protein. Among them, ubiquitin specific proteases (USPs) constitute the largest DUB family. Human USPs are emerging as promising targets for pharmacological intervention because of their connection to a number of human diseases, including prostate, colon and breast cancer (1, 2), pediatric acute lymphoblastic leukemia (3), and familial cylindromatosis (4). The advantage of inhibiting USPs lies in the potential specificity of therapeutic intervention that can lead to better efficacy and reduce nonspecific side effects. In a collaboration between the University of Delaware and the NIH Chemical Genomics Center, a high-throughput screen assay was developed to screen for USP1/UAF1 inhibitors (5). […]
The inhibition assay contains 80 nM USP8, 2 microM K63 linked diubiquitin, and inhibitors at varied concentrations (0.08 microM - 114 microM). […] The intensity of the individual diubiquitin and monoubiquitin band was quantified using Quantity One 4.3.1 (Biorad, Hercules, CA). The percentage of the conversion was determined and used to calculate the reaction rate. […]

**Q.** With `Cc1cnc(-c2ccccc2C(C)C)nc1NCc1ccc(-n2ccnn2)cc1` as the compound, how does the “inhibition” value read?
**A.** 3%
